PubChem BioAssay (EPA / NIEHS)
Values joined by “and” are separate entries in the source; they are usually repeats but may differ in a detail not shown here. Equal entries are not always repeated. Some compounds were tested as several samples or in several runs, with calls that do not always agree. Active and inactive are the calls of the source. The calls were made as follows: active = hit-call score of the fitted dose curve at least 0.9, where 1 is the maximum; inactive = score below 0.9.

Key:
Conditions in all cases: primary human HUVEC with PBMC; actives raise or lower the signal
[1] = read-out: Macrophage colony-stimulating factor (MCSF), CSF1 (gene 1435); assay: BSK_LPS_MCSF: BioMAP Diversity Plus: LPS Assay for Macrophage colony-stimulating factor (MCSF) Biomarker Activity (AID 2283083)
Procedure, shortened: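 HUVEC–PBMC co-culture, M-CSF measured by ELISA 24 h after chemical dosing. Fitted in both directions relative to DMSO as negative control; overt cytotoxicity assessed by SRB total-protein staining in parallel cultures.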

[2] = read-out: Tissue Factor, F3 (gene 2152); assay: BSK_LPS_TissueFactor: BioMAP Diversity Plus: LPS Assay for Tissue Factor Biomarker Activity (AID 2283084)
Procedure, shortened: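 Human umbilical vein endothelial cells co-cultured with PBMC were dosed with compound. Cell-surface CD142 was measured by ELISA 24 h later. Activity was fitted bidirectionally against DMSO, with SRB total-protein staining in parallel cultures for cytotoxicity.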

[3] = read-out: Tumor necrosis factor (Homo sapiens) (UniProt P01375); assay: BSK_LPS_TNFa: BioMAP Diversity Plus: LPS Assay for Tumour Necrosis Factor alpha (TNFa) Biomarker Activity (AID 2283085);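 as to AC50: TNFa protein level quantified by ELISA in the co-culture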
Procedure, shortened: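 TNFa was quantified by ELISA in LPS-activated co-cultures of human endothelial cells and PBMC, 24 h post-dosing. Both increases and decreases versus DMSO were fitted.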

[4] = read-out: Vascular cell adhesion molecule 1 (VCAM1), VCAM1 (gene 7412); assay: BSK_LPS_VCAM1: BioMAP Diversity Plus: LPS Assay for Vascular cell adhesion molecule 1 (VCAM1) Biomarker Activity (AID 2283086)
Procedure, shortened: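 VCAM-1 quantified by ELISA in an LPS-activated co-culture of human endothelial cells and peripheral blood mononuclear cells, read 24 h post-treatment. Fitted in both directions versus DMSO; parallel SRB staining flags overt cytotoxicity.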

CD38, CD38 (gene 952) = assay: BSK_SAg_CD38: BioMAP Diversity Plus: SAg Assay for CD38 Biomarker Activity (AID 2283087)
Procedure, shortened: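 CD38 quantified by ELISA (fluorescence) in a superantigen-activated endothelial cell–PBMC co-culture at 24 h post-dose. Activity fitted in both directions relative to DMSO; parallel SRB and Alamar Blue cytotoxicity read-outs.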

CD40, CD40 (gene 958) = assay: BSK_SAg_CD40: BioMAP Diversity Plus: SAg Assay for CD40 Biomarker Activity (AID 2283088)
Procedure, shortened: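 HUVEC plus PBMC co-culture, superantigen-activated, with CD40 read by ELISA 24 h after dosing. Curves fitted in both directions against DMSO. Overt cytotoxicity checked by parallel SRB total-protein staining.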

CD69, CD69 (gene 969) = assay: BSK_SAg_CD69: BioMAP Diversity Plus: SAg Assay for CD69 Biomarker Activity (AID 2283089);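 as to AC50: cell surface CD69 protein quantified by ELISA with fluorescence detection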
Procedure, shortened: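 Endothelial/PBMC co-culture; chemical added; 24 h incubation; CD69 ELISA with fluorescence detection; bidirectional fit vs DMSO.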

[5] = read-out: Monocyte Chemoattractant Protein-1 (MCP1), CCL2 (gene 6347); assay: BSK_SAg_MCP1: BioMAP Diversity Plus: SAg Assay for Monocyte Chemoattractant Protein-1 (MCP1) Biomarker Activity (AID 2283090)
Procedure, shortened: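 Values derive from bidirectional fitting of ELISA-measured MCP1 against DMSO controls. Readings were taken 24 h after dosing human vascular endothelial cells co-cultured with peripheral blood mononuclear cells under superantigen stimulation.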

[6] = read-out: E-selectin (Homo sapiens) (UniProt P16581); assay: BSK_SAg_Eselectin: BioMAP Diversity Plus: SAg Assay for Eselectin Biomarker Activity (AID 2283091)
Procedure, shortened: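 Human umbilical vein endothelial cells co-cultured with peripheral blood mononuclear cells, SAg system. E-selectin is measured by ELISA 24 h after dosing and fitted bidirectionally against DMSO. Cytotoxicity is checked by SRB staining of parallel cultures.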

[7] = read-out: Monokine induced gamma interferon (MIG), CXCL9 (gene 4283); assay: BSK_SAg_MIG: BioMAP Diversity Plus: SAg Assay for Monokine induced gamma interferon (MIG) Biomarker Activity (AID 2283092)
Procedure, shortened: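 Measures CXCL9 protein by ELISA in a human vascular primary-cell co-culture (umbilical vein endothelium with PBMC) 24 h after chemical addition. Activity is scored up or down from the DMSO control.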

Measured: AC50

Chain of Tumor necrosis factor (Homo sapiens) (P01375 whole entry, looked up): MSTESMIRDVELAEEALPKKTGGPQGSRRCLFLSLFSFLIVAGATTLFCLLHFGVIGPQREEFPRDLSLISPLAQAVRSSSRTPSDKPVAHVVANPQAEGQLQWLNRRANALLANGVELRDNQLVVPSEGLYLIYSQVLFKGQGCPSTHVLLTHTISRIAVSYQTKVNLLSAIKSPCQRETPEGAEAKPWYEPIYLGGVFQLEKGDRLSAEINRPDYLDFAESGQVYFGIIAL
Chain of E-selectin (Homo sapiens) (P16581 whole entry, looked up): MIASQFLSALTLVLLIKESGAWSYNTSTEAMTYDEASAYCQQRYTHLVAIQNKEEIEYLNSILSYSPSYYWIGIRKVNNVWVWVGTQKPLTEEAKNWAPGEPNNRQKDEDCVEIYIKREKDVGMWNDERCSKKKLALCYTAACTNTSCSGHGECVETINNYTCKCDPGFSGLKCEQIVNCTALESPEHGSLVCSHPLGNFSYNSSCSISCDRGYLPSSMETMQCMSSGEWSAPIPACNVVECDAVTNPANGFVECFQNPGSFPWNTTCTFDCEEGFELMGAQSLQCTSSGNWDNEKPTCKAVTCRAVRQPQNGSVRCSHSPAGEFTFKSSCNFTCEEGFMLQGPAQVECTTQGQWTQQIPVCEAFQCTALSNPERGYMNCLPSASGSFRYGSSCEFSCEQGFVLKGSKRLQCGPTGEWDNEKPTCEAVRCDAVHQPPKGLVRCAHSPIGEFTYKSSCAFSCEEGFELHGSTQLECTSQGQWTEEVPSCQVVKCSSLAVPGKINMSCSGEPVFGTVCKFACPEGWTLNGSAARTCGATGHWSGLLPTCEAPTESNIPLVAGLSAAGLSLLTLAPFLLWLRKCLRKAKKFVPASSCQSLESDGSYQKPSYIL

O=C(O)c1cccc(N(Cc2cccnc2)c2ccc(OC(F)F)c(OC(F)F)c2)c1
active: [2] 9.14 µM | [3] 1.95 µM | [4] 15.9 µM | CD38, CD38 (gene 952) 3.61 µM | CD40, CD40 (gene 958) 13.7 µM | CD69, CD69 (gene 969) 4.01 µM | [5] 6.77 µM | [6] 1.81 µM
inactive: [1] | [7]

CCOc1cccc(-n2cc(C(=O)N3CCN(c4cc(C(=O)O)c5ccccc5c4)CC3)nc2-c2ccc(C)cc2)c1
active: [1] 23.2 µM | [2] 19.2 µM | [3] 20.9 µM | [4] 14.2 µM | CD38, CD38 (gene 952) 28.2 µM | CD40, CD40 (gene 958) 13.6 µM | CD69, CD69 (gene 969) 21.7 µM | [5] 28.3 µM | [6] 19.2 µM | [7] 35.4 µM

Oc1ccc2c(c1)-c1ccccc1C2
active: [3] 0.334 µM | CD40, CD40 (gene 958) 24.8 µM
inactive: all other assays above

Cc1ccc(S(=O)(=O)O)cc1C
inactive: all assays above

On1ccccc1=S
active: [4] 19.8 µM | CD38, CD38 (gene 952) 12.2 µM | CD40, CD40 (gene 958) 27.8 µM | CD69, CD69 (gene 969) 12.2 µM | [5] 13 µM | [6] 8.16 µM | [7] 19.8 µM
inactive: [1] | [2] | [3]

O=c1n(CC2CO2)c(=O)n(CC2CO2)c(=O)n1CC1CO1 (stereo unspecified)
inactive: [2] | [3] | [7]
active: [1] 20 µM | [4] 21.8 µM | CD38, CD38 (gene 952) 18.5 µM | CD40, CD40 (gene 958) 20 µM | CD69, CD69 (gene 969) 20 µM | [5] 20 µM | [6] 10.7 µM

C=CC(=C)CCC=C(C)C
inactive: all assays above

CC(C)CCCCCCCOC(=O)CCCCC(=O)OCCCCCCCC(C)C
inactive: all assays above

C=CCCCCCCCCC(=O)O
active: [3] 0.74 µM
inactive: all other assays above

CC[C@H]1CC[C@H](NCc2cc3c(cc2OC)[C@H]2C[C@H]2C(=O)N3C)[C@H](c2ccccc2)N1
inactive: all assays above

Cn1cnc([N+](=O)[O-])c1Sc1ncnc2nc[nH]c12
active: [1] 20.3 µM and 5.64 µM | [3] 19.2 µM and 15.7 µM | [4] 25.3 µM and 6.4 µM and 13.7 µM | CD38, CD38 (gene 952) 12.1 µM | [5] 19.9 µM and 12.6 µM | [6] 6.91 µM and 12.6 µM and 16.9 µM
inactive: [1] | [2] | [3] | CD38, CD38 (gene 952) | CD69, CD69 (gene 969) | [5] | [7]

COc1ccc(/C=C/S(=O)(=O)NC(=O)c2ccc(C)cc2Cl)cc1
active: CD40, CD40 (gene 958) 4.18 µM
inactive: all other assays above

Cc1ccc(N)cc1O
active: [6] 6.15 µM
inactive: all other assays above

CC(C)=CCCC(C)CCO (stereo unspecified)
inactive: all assays above

CCCCC(CC)COC(=O)CCCCCCCCC(=O)OCC(CC)CCCC (stereo unspecified)
inactive: all assays above

CCNc1ccccc1
inactive: all assays above

CC(=O)OC[C@H]1O[C@@](COC(C)=O)(O[C@H]2O[C@H](COC(C)=O)[C@@H](OC(C)=O)[C@H](OC(C)=O)[C@H]2OC(C)=O)[C@@H](OC(C)=O)[C@@H]1OC(C)=O
inactive: all assays above

COc1cccc(-c2ccc(/C=C\CN3CCCCCC3)cc2Cl)c1
inactive: [1] | [2] | [3] | [5]
active: [4] 26 µM | CD38, CD38 (gene 952) 29.1 µM | CD40, CD40 (gene 958) 27.3 µM | CD69, CD69 (gene 969) 30.4 µM | [6] 29.8 µM | [7] 25.8 µM

O=C1OC(=O)C2C3C=CC(C3)C12 (stereo unspecified)
inactive: all assays above

CC(C)=CCC/C(C)=C/CO
inactive: all assays above

COc1ccc2sc(C(=O)Nc3nnn[nH]3)c(OC(C)C)c2c1
active: [1] 14.1 µM | [2] 33.2 µM | [3] 28.9 µM | [4] 8.99 µM | CD38, CD38 (gene 952) 16.2 µM | CD40, CD40 (gene 958) 9.27 µM | CD69, CD69 (gene 969) 19.9 µM | [5] 15.4 µM | [6] 30 µM | [7] 27.8 µM

Clc1nc(Cl)c(Cl)c(Cl)c1Cl
active: [1] 32.2 µM | [2] 33.1 µM | [3] 31.7 µM | [4] 32.3 µM | CD38, CD38 (gene 952) 34.4 µM | CD40, CD40 (gene 958) 30 µM | CD69, CD69 (gene 969) 26.3 µM | [5] 31.4 µM | [6] 25.1 µM | [7] 31.2 µM

CCOC(=O)CC(CC(=O)OCC)(OC(C)=O)C(=O)OCC
inactive: all assays above

O=C1CCC(N2C(=O)c3ccccc3C2=O)C(=O)N1 (stereo unspecified)
inactive: all assays above

CNCc1ccc(NC(=O)c2c[nH]c3c2C(=O)CCC3)cc1
inactive: all assays above

CC(=O)c1ccc2c(c1)[C@H](NC(=O)c1ccc(F)cc1)[C@@H](O)C(C)(C)O2
inactive: all assays above

CCCCCCCCCCCCc1ccccc1
active: CD40, CD40 (gene 958) 31.8 µM
inactive: all other assays above

CN(C)c1ccc(Cc2ccc(N(C)C)cc2)cc1
inactive: all assays above

CC[C@H]1OC(=O)[C@H](C)[C@@H](O[C@H]2C[C@@](C)(OC)[C@@H](O)[C@H](C)O2)[C@H](C)[C@@H](O[C@@H]2O[C@H](C)C[C@H](N(C)C)[C@H]2O)[C@](C)(O)C[C@@H](C)C(=O)[C@H](C)[C@@H](O)[C@]1(C)O
inactive: all assays above

CC[C@H](C)C(=O)O[C@H]1C[C@@H](C)C=C2C=C[C@H](C)[C@H](CC[C@@H]3C[C@@H](O)CC(=O)O3)[C@H]21
inactive: [2] | [7]
active: [1] 34 µM | [3] 33.5 µM | [4] 30.8 µM | CD38, CD38 (gene 952) 29.8 µM | CD40, CD40 (gene 958) 12.5 µM | CD69, CD69 (gene 969) 13.8 µM | [5] 33.7 µM

C[C@](N)(Cc1ccc(O)c(O)c1)C(=O)O
inactive: all assays above

Fc1ccccc1[C@@H](F)COC1CCC(Nc2ncnc3[nH]ncc23)CC1 (stereo partly specified)
active: [1] 20 µM | CD38, CD38 (gene 952) 20 µM | CD40, CD40 (gene 958) 16.3 µM | CD69, CD69 (gene 969) 24.2 µM | [5] 31.6 µM
inactive: [2] | [3] | [4] | [6] | [7]

CCc1cc(SCc2sc(-c3ccc(C(F)(F)F)cc3)nc2CN2CCN(c3ccc(OC)cc3)CC2)ccc1OCC(=O)O
active: [1] 13.3 µM | [2] 30.2 µM | [3] 38.1 µM | [4] 24.7 µM | CD38, CD38 (gene 952) 10.3 µM | CD69, CD69 (gene 969) 15.1 µM | [5] 11.4 µM | [6] 12.2 µM | [7] 14.1 µM

C1N2CN3CN1CN(C2)C3
inactive: all assays above
